Reference: PubChem BioAssay (NCATS)
Values joined by “and” are separate entries in the source; they are usually repeats but may differ in a detail not shown here. Equal entries are not always repeated. Inconclusive results are not listed. Active and inactive are the calls of the source. Calls come from the whole dose curve; as a rule, active = well fitted curve in the direction sought with a large enough effect; inconclusive = small, poorly fitted or top-dose-only effect, or another doubt; inactive = no such curve, though single readings can be large; an effect the other way counts as inactive or inconclusive.

Molecular target: Cytochrome P450 3A4 (Homo sapiens) (UniProt P08684)
Sequence (P08684 whole entry, looked up): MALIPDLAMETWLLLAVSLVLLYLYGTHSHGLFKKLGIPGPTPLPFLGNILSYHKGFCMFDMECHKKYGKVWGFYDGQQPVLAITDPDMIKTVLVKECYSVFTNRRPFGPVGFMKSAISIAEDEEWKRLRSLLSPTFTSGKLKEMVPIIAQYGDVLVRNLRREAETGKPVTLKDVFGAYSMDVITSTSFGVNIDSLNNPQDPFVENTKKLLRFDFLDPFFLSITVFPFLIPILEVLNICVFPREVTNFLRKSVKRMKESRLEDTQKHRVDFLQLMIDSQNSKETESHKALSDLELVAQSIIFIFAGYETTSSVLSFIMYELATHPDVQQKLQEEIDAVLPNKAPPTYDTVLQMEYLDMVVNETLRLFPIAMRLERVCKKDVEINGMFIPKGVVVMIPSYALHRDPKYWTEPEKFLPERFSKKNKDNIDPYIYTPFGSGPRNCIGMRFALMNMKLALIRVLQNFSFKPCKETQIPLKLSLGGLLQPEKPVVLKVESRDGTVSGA
Assay: qHTS Assay for Activators of Cytochrome P450 3A4 (AID 885); note: nearly all actives have a fitted effect of over 65% in size
Conditions: recombinant CYP3A4, Luciferin-PPXE luminescence, 60 min; series mostly up to 57.1 µM; activity change, positive = activation: at the top concentration
In short: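 Using 20nM recombinant human CYP3A4 in potassium phosphate (200mM), substrate Luciferin-PPXE at 25uM, luminescent luciferin detection followed a 60-min RT NADPH reaction; data scaled to 57 uM ketoconazole.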

Row | SMILES | activity change, positive = activation
1 | COc1ccc(OC2C=CC(C#Cc3ccc(F)cc3F)OC2CO)cc1 (stereo unspecified) | -84.9% [at 11.4 µM] (inactive) and -82.9% [at 11.4 µM] (inactive)
2 | CCOC(=O)OCC1OC(c2cc(C)cc(C)c2)C=CC1OC(=O)OCC (stereo unspecified) | -69.3% [at 11.4 µM] (inactive)
3 | C/C(CCC(=O)OC[C@@H]1O[C@H](C#Cc2ccccc2)C=C[C@@H]1Oc1ccc(C)cc1)=N/O[C@@H](C)c1cn([C@H](CO)Cc2ccccc2)nn1 | -114% [at 11.4 µM] (inactive) and -117% [at 11.4 µM] (inactive)
4 | COc1ccc(OCC2CN3C(CCC(C)C3c3ccc(Br)cc3)C(=O)O2)cc1 (stereo unspecified) | -46.6% [at 11.4 µM] (inactive) and -70% [at 11.4 µM] (inactive)
5 | COc1ccc(/C=C/NC(=O)c2ccc(OC)cc2)cc1 | -68.6% [at 11.4 µM] (inactive)
6 | CC#CC(C)C(OCOC)C(CC(C)Cc1cc(Br)cc(OCc2ccccc2)c1OC)OC (stereo unspecified) | -76.2% [at 11.4 µM] (inactive)
7 | COc1ccc(O[C@H]2C=C[C@@H](c3ccccc3)O[C@H]2COC(=O)CC/C(C)=N\OC[C@@H](O)[C@H]2O[C@H]3OC(C)(C)O[C@H]3[C@@H]2O)cc1 | -92.2% [at 11.4 µM] (inactive)
8 | Cc1cc(C)cc(/C=C/C2OCC(O)C2Oc2ccc(C3CCCC3)cc2)c1 (stereo unspecified) | -62.6% [at 11.4 µM] (inactive) and -33.3% [at 11.4 µM] (inactive)
9 | COc1ccc(O[C@H]2C=C[C@@H](c3ccccc3)O[C@H]2CO/N=C2/c3cc(OC)ccc3O[C@@H](c3cccc(OC)c3)[C@H]2O)cc1 | -100% [at 11.4 µM] (inactive)
10 | CCN1C(C)=C(C(=O)OC)C(c2ccccc2)N2C(=O)[C@](O)(C(=O)OC)C(c3ccccc3)C(C(=O)c3ccccc3)=C12 (stereo partly specified) | -65.7% [at 11.4 µM] (inactive)
11 | COC(=O)NC(CC(C)=O)c1ccc2c(c1)OCO2 (stereo unspecified) | -67.3% [at 11.4 µM] (inactive)
12 | COC(=O)C1=C(C)N(Cc2ccccc2)C2=C3C(=O)CCCC3[C@@](O)(C(=O)OC)C(=O)N2C1c1ccccc1 (stereo partly specified) | -36% [at 11.4 µM] (inactive)

Molecular target: Cytochrome P450 2D6 (Homo sapiens) (UniProt P10635)
Sequence (P10635 whole entry, looked up): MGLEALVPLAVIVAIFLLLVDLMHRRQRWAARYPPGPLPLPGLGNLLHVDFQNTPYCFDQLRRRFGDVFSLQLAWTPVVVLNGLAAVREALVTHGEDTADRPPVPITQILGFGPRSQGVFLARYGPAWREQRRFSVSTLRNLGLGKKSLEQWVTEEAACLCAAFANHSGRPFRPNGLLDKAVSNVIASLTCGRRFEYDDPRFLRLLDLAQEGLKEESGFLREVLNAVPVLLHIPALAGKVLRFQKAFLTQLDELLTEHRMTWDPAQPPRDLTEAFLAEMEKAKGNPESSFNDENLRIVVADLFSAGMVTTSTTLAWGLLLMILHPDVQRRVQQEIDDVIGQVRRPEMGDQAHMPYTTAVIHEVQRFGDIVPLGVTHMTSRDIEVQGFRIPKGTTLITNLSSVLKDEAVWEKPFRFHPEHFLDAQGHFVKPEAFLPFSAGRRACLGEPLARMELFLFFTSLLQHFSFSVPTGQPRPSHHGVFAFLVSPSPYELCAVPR
Assay: qHTS Assay for Inhibitors and Substrates of Cytochrome P450 2D6 (AID 891); note: nearly all actives have a fitted effect of over 60% in size; note: potency is the fitted concentration of half-maximal effect;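 for activity change, negative = inhibition: luciferin methyl ether substrate demethylated by CYP2D6 with NADPH regeneration; % is set by controls: 0 for no effect and ±100 for the full control effect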
Conditions: recombinant CYP2D6, luciferin-ME EGE luminescence; series mostly up to 11.4 µM; activity change, negative = inhibition: at the top concentration
In short: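 Luminescent read-out of luciferin formed by 5 nM human CYP2D6 demethylating 30 uM Luciferin-ME EGE (Km level) over 60 min at room temperature after NADPH regeneration addition. Data normalized to full inhibition by 1.43 uM quinidine.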

Row | SMILES | activity change, negative = inhibition | Potency
13 | C=CCOC(=O)C(C(C)=O)C(NC(=O)OC)c1cccs1 (stereo unspecified) | 22.1% (inactive) | 
14 | COC(=O)N(/C=C/c1ccc(OC)cc1)CCc1ccc(OC)c(OC)c1 | -12.7% (inactive) | 
15 | CCCCCCC(=O)Cc1cc(OC)c(OC)cc1/C=C(/C(C)=O)C(=O)OC | -5.45% (inactive) | 
16 | COc1ccc(/C=C/N(CCc2ccc(OC)c(OC)c2)C(C)=O)cc1 | 0.242% (inactive) | 
17 | COC(=O)NC(/C(C(=O)OC)=C(\C)NCc1ccccc1)c1ccc(F)cc1 (stereo unspecified) |  | 1000 nM (active)
18 | Cc1cc(C)cc(C#CC2C=CC(Oc3ccc(C4CCCC4)cc3)C(CO)O2)c1 (stereo unspecified) | -6.76% (inactive) | 
19 | COC(=O)C1=C(C)N(Cc2ccccc2)C2=C(C(=O)c3ccccc3)C(c3ccccc3)[C@@](O)(C(=O)OC)C(=O)N2C1c1ccccc1 (stereo partly specified) |  | inactive
20 | C=CCC1C=CC(Oc2ccc(OC)cc2)C(CO)O1 (stereo unspecified) | -0.458% (inactive) | 
21 | COc1ccc(/C=C/N(CCc2ccc(OC)c(OC)c2)C(=O)c2ccccn2)cc1 | -9.9% (inactive) | 
22 | COC(=O)C1=C(C)N(Cc2ccccc2)C2=C3C(=O)N(C)C(=O)C3[C@@](O)(C(=O)OC)C(=O)N2C1c1ccccc1 (stereo partly specified) |  | inactive
23 | COC(=O)C1=C(C)N(Cc2ccccc2)C2=C3C(=O)OCCC3[C@@](O)(C(=O)OC)C(=O)N2C1c1ccccc1 (stereo partly specified) | -2.42% (inactive) | 
24 | CC1CCC2C(=O)OC(COc3ccc(C(C)(C)C)cc3)CN2C1c1ccc(Br)cc1 (stereo unspecified) |  | inactive
25 | C=COCC1CN2C(CCC(C)C2c2ccc(Br)cc2)C(=O)O1 (stereo unspecified) | 4.94% (inactive) | 
26 | COc1ccc(OC2C=CC(c3ccccc3)OC2CO)c(C(C)(C)C)c1 (stereo unspecified) | -3.2% (inactive) | 
27 | COc1ccc(OC2C=CC(C#Cc3ccc(F)cc3F)OC2CO)cc1 (stereo unspecified) | -19.5% (inactive) | 
28 | COc1ccc(OCC2CN3C(CCC(C)C3c3ccc(Br)cc3)C(=O)O2)cc1 (stereo unspecified) | -11% (inactive) | 
29 | COc1ccc(/C=C/NC(=O)c2ccc(OC)cc2)cc1 | 17.1% (inactive) | 
30 | CC#CC(C)C(OCOC)C(CC(C)Cc1cc(Br)cc(OCc2ccccc2)c1OC)OC (stereo unspecified) | 0.432% (inactive) | 
31 | Cc1cc(C)cc(/C=C/C2OCC(O)C2Oc2ccc(C3CCCC3)cc2)c1 (stereo unspecified) |  | inactive
32 | COC(=O)NC(CC(C)=O)c1ccc2c(c1)OCO2 (stereo unspecified) | 2.27% (inactive) | 
33 | COC(=O)C1=C(C)N(Cc2ccccc2)C2=C3C(=O)CCCC3[C@@](O)(C(=O)OC)C(=O)N2C1c1ccccc1 (stereo partly specified) |  | inactive

Molecular target: Cytochrome P450 2C19 (Homo sapiens) (UniProt P33261)
Sequence (P33261 whole entry, looked up): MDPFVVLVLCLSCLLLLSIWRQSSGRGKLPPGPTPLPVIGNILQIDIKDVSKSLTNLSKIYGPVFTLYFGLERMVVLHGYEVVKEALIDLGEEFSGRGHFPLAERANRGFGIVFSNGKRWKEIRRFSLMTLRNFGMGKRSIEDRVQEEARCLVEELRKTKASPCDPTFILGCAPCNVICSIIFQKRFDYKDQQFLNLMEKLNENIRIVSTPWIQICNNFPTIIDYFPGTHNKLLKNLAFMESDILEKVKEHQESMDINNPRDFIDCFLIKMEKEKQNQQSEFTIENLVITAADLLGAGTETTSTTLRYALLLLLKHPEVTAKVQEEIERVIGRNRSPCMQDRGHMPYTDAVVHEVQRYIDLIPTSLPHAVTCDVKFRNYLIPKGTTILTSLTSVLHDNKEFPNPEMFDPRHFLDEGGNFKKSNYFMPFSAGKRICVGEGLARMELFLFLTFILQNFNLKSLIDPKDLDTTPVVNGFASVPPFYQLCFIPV
Assay: qHTS Assay for Inhibitors and Substrates of Cytochrome P450 2C19 (AID 899); note: potency is the fitted concentration of half-maximal effect; nearly all actives have a fitted effect of over 60% in size
Conditions: recombinant CYP2C19, luciferin-H EGE luminescence; series mostly up to 11.4 µM; activity, negative = inhibition: at the top concentration
In short: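 In 50mM KPO4, the reaction held 5nM enzyme and KM-level (10uM) Luciferin-H EGE; it ran 60 min at 37C after NADPH regeneration and a 10 min compound preincubation. Luminescence values were scaled to 57uM ketoconazole as complete inhibition.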

Row | SMILES | Potency
34 | C=CCOC(=O)C(C(C)=O)C(NC(=O)OC)c1cccs1 (stereo unspecified) | 398 nM (active)
35 | CCCCOC(OCCCC)[C@H](O)CSc1ccc2ccccc2c1 | 3160 nM (active)
36 | CCCCCCC#CC1C=CC(OC(=O)OCC)C(COC(=O)OCC)O1 (stereo unspecified) | 2000 nM (active)
